Calls of active or inactive are those of the source. The call rests on the fitted dose curve; in most records, active means well fitted activation curve with a large enough effect; inconclusive means small, poorly fitted or top-dose-only effect; inactive means no such curve, though single readings can be large or run the other way.
Assay: Confirmatory qHTS for Identification of Small Molecule Activators of Huntingtin-Antisense Promoter Activity
Settings: HEK293 HTT-AS promoter firefly luciferase reporter, 24 h; series mostly up to 57.5 µM
How it was run: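 HEK293 luciferase reporter cells, 2,500/well, cultured 24 h, then exposed to compounds at up to 57.5 uM final for 24 h at 37C. Firefly luciferase luminescence read; normalized to vehicle (0%) and zero RLU (-100%).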

Potency, inactive:
O=S(=O)(Nc1ccc(F)c(C(F)(F)F)c1)c1ccc(N2CCCCS2(=O)=O)cc1
COc1ccccc1C1C=C(c2ccc(F)cc2)Nc2nc(-c3ccc(Cl)cc3)nn21 (stereo unspecified)
COc1ccc(CCNC(=O)c2ccc3nc(Cc4ccccc4)oc3c2)cc1OC
COc1ccc2c(c1)CCc1c(C(=O)Nc3c(C)nn(Cc4ccccc4C)c3C)noc1-2
CC(=O)N1CCc2c(sc(NC(=O)CSc3ccccc3)c2-c2nc3ccccc3s2)C1
CCOc1ccc(CCNC(=O)c2cc3n(n2)CCCN(Cc2ccc(C)cc2)C3=O)cc1OCC
CCCc1cc(N2CCN(c3ccccc3F)CC2)n2cnnc2n1
OCCCn1c(-c2ccc(F)cc2)csc1=Nc1ccc(F)cc1
Cc1ccc(Cl)cc1N1CCN(C(=O)c2cnc(N3CCOCC3)c3ccccc23)CC1
O=C(c1ccc2c(c1)N(Cc1ccccc1)C(=O)c1ccccc1S2(=O)=O)N1CCCCCC1
N#Cc1nc(-c2ccc(COc3ccc(Cl)cc3)o2)oc1N1CCC(C(N)=O)CC1
O=C(CSc1nccn1Cc1ccco1)Nc1cc(C(F)(F)F)ccc1Cl
COc1ccccc1C(=O)Nc1nnc(SCc2cc(=O)c3ccccc3[nH]2)s1
CCN(Cc1ccccc1)C(=O)C1CCC(CNS(=O)(=O)c2ccc3c(c2)CCCC(=O)N3)CC1 (stereo unspecified)
O=C(CSc1ccc(-c2ccccn2)nn1)Nc1ccc(F)c(F)c1
Cc1ccc(NC(=O)c2ccc(F)c(S(=O)(=O)NCCc3ccccc3)c2)cc1F

Reference: PubChem BioAssay AID1508622 (National Center for Advancing Translational Sciences (NCATS), 2021)
